The results in this text go back to PubChem BioAssay.

Molecules are shown by their SMILES. Activity calls are given as the source filed them.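 Rule for the calls, unless noted: active = aptamer binding inhibition above 30%, about 3 SD of noise from non-fluorescent compounds; inactive = inhibition at or below 30%.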

Assay [1] is described as follows: reduced mouse 2C T cell binding to pMHC/ICAM-1 vesicles – MLPCN validation set, flow cytometry, LFA-1/ICAM-1 modulator project, pilot screen (AID 2523;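 active = response below a set limit, under 55% cells CD8-positive and vesicle-bound, and CD8 cells' 90th-percentile brightness under 279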;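 for vesicle binding response: mean PE anti-B7-1 fluorescence of CD8+ cells relative to row control; 100% = QL9-loaded vesicles with DMSO vehicle in the same plate row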). As to conditions: 2C mouse CD8+ T cells, at 7 µM, stronger effect = lower value; double positive events: measured here: CD8+/vesicle+ event percentage.
Assay [2] concerns the target Integrin beta-1 (Homo sapiens) + Integrin alpha-4 (Homo sapiens) (UniProt P13612+P05556). The experiment in a line: alpha4beta1 integrin LIBS antibody binding reduction – U937 cells, HUTS-21 mAb, flow cytometry, validation set, VLA-4 allosteric modulator project, pilot screen (AID 2674;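 active = inhibition above 50%, about 3 SD of the validation set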;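 note: antibody binding induced by the VLA-4 ligand LDV present at three times its Kd; 0% = LDV ligand with antibody and no compound and 100% = antibody without LDV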). As to conditions: HUTS-21 LIBS mAb binding, at 6.7 µM, stronger effect = higher value, binding induced by LDV ligand. In general terms: A flow cytometer gives signals particle by particle.

A short description of assay [3]: calorie-restriction mimetic ROS inhibitors, yeast – validation compound set, pilot screen (AID 2706;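 active = superoxide response below 65% of plate, a cut near 3 SD across the whole screen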;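 note: yeast exposed to compound for one week at 30 degrees C before staining; 100% = mean of all compound wells on the same plate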). As to conditions: S. cerevisiae aging, superoxide DHE fluorescence; at 10 µM, stronger effect = lower value.
Assay [4] concerns the target Beta-adrenergic receptor kinase 1 (Homo sapiens) (UniProt P25098). The assay is described as follows: GRK2 binders displacing RNA aptamer, biochemical, validation, human GRK2, bead flow cytometry (AID 488806). The following applies: bead-bound GRK2, FAM-aptamer displacement, at 10 µM, stronger effect = higher value.
For assay [5], the target named is Beta-2 adrenergic receptor (Homo sapiens) (UniProt P07550). The experiment in a line: agonist-induced loss of surface beta2AR – cell-based, FAP fluorogen, flow cytometry, validation set, pilot screen (AID 504459;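 active = percent response above 42, roughly 3 SD of non-fluorescent test compounds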;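 note: agonist-driven loss of surface beta2AR via internalization measured by FAP dye flow cytometry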). The following applies: Am2.2-beta2AR cells, at 10 µM, stronger effect = higher value.
Assay [6] addresses AP-2 complex subunit beta (Homo sapiens) (UniProt P63010). The assay is described as follows: beta-arrestin/AP2 interaction blockers – biochemical, validation set, GST-AP2 beads, flow cytometry, pilot screen (AID 504541;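 active = inhibition above 54%, about 3 SD of non-fluorescent compounds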;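 note: AP2 carries R879A mutation and is captured from E. coli lysate; bead-bound FITC arrestin peptide fluorescence measuring arrestin peptide binding to AP2; 0% = DMSO wells and 100% = excess unlabeled arrestin peptide control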). As to conditions: FITC arrestin peptide, at 10 µM, stronger effect = higher value, AP2 beta2 appendage fragment, R879A mutant.
The nature of assay [7]: cytosolic pH regulators acting via V-ATPase – S. cerevisiae, pHLuorin, HTS validation (AID 504600; in the data active = response above about 15%;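 note: plate controls were DMSO for no effect and reference compound for full effect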). As to conditions: V-ATPase proton transport, at 10 µM, stronger effect = higher value.
Assay [8] has as its system anti-desmoglein-3 scFv antibody binding to human DSG3. The assay is described as follows: blockers of pathogenic pemphigus antibody–desmoglein-3 binding – biochemical, validation compound set, bead-based, flow cytometry, pilot screen (AID 588368;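 active = binding below the plate cutoff, the plate median minus 3 SD, with a reading above zero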;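 note: signal is the median channel fluorescence of bead-bound GFP antibody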). The following applies: Protein G beads, DSG3-Fc, scFv-GFP binding, at 10 µM, stronger effect = lower value.
Assay [9] in a line: Nile Red efflux blockade in pump-expressing yeast – validation compound set, multiplex, phenotypic, pilot screen (AID 588506;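 active = efflux inhibition above 0.42, the validation set average plus 4 SD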;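 note: Nile Red retained in cells so higher fluorescence means more efflux inhibition; 0 = negative control wells and 1 = enniatin B 25 µM full block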). As to conditions: S. cerevisiae pump-expressing triplex, Nile Red efflux flow cytometry; at 10 µM; stronger effect = higher value; the pumps come from Candida albicans.
The target in assay [10] is ATP-binding cassette sub-family B member 6 (Homo sapiens) (UniProt Q9NP58). The assay is described as follows: blockers of ABCB6-driven porphyrin uptake – K562-ABCB6 cells, flow cytometry, validation set, pilot screen (AID 588550;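 active = inhibition above the screen-wide mean plus 3 SD, about 51%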;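 note: 0% = DMSO wells and 100% = benzethonium chloride 70 µM positive control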). The following applies: K562-ABCB6 porphyrin accumulation, 1 h, at 10 µM, stronger effect = higher value.
The nature of assay [11]: AML differentiation inducers, ER-HoxA9 marrow cells – cell-based, GFP/MAC1 double positive, flow cytometry, validation set, primary screen (AID 588685;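 active = differentiation response of at least 50%, scaled between solvent and reference control, from cells with both markers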;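 note: compound exposure lasts four days before antibody staining and flow analysis; 0% = DMSO wells and 100% = 5 µM fulvestrant positive control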). The following applies: stronger effect = higher value, normalized: vehicle 0, fulvestrant 100.

Sequence of Beta-2 adrenergic receptor (Homo sapiens) (P07550 whole entry, looked up): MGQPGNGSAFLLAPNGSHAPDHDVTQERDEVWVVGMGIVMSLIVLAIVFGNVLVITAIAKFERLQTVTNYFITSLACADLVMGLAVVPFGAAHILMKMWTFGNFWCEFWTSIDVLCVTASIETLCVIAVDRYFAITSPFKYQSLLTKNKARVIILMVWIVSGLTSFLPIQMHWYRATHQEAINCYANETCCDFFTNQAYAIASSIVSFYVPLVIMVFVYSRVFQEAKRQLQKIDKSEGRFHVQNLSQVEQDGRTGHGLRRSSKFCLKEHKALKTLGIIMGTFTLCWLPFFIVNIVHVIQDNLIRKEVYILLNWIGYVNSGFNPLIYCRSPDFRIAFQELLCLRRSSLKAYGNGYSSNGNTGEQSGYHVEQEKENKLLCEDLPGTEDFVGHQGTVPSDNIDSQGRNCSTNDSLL
Sequence of AP-2 complex subunit beta (Homo sapiens) (P63010 whole entry, looked up, the tested form may be a part, one chain of several): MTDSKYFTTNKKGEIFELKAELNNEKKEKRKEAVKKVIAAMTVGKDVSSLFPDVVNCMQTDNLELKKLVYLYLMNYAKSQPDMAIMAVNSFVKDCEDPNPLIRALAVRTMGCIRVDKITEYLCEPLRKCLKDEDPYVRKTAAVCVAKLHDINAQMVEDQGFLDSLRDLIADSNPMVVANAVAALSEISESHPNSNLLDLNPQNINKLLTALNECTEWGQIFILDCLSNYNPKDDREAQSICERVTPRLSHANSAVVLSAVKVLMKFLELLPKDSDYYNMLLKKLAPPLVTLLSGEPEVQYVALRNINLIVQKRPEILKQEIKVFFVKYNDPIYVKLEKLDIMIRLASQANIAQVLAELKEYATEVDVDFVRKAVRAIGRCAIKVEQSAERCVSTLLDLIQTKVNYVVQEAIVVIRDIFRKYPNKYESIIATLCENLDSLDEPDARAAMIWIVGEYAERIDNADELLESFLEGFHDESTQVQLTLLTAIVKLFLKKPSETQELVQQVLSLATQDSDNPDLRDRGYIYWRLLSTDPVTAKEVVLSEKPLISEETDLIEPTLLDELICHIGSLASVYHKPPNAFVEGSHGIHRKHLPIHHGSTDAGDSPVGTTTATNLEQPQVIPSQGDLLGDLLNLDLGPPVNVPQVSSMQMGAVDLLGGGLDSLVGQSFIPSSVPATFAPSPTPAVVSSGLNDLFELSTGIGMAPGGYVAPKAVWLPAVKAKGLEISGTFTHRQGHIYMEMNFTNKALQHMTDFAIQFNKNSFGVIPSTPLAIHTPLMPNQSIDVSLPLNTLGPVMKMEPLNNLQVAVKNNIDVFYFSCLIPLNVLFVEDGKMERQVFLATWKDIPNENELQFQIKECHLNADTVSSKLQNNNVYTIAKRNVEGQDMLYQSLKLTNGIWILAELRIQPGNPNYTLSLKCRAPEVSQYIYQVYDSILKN
Sequence of Integrin beta-1 (Homo sapiens) + Integrin alpha-4 (Homo sapiens) (P05556 whole entry, looked up): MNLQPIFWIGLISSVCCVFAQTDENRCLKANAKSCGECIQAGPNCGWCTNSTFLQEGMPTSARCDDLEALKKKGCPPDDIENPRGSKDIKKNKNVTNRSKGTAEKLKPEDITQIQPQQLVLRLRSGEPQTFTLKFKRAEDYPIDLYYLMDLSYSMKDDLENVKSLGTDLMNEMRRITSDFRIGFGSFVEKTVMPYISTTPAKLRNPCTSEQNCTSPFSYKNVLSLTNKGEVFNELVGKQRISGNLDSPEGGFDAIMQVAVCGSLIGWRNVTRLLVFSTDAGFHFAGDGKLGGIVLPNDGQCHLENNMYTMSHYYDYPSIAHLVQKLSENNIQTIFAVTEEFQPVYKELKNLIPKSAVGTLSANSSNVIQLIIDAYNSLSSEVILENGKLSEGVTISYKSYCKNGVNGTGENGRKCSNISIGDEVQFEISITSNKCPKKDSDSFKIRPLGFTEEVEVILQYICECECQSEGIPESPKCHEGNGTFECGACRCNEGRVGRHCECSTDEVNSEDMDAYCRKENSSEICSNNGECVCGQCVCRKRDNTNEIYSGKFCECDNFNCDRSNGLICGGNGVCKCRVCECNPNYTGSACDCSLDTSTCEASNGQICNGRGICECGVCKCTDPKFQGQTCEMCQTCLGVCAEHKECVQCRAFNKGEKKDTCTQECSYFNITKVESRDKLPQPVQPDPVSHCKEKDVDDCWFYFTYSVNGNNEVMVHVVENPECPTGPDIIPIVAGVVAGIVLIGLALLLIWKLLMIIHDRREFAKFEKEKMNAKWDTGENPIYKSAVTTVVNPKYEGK
Sequence of Integrin beta-1 (Homo sapiens) + Integrin alpha-4 (Homo sapiens) (P13612 whole entry, looked up): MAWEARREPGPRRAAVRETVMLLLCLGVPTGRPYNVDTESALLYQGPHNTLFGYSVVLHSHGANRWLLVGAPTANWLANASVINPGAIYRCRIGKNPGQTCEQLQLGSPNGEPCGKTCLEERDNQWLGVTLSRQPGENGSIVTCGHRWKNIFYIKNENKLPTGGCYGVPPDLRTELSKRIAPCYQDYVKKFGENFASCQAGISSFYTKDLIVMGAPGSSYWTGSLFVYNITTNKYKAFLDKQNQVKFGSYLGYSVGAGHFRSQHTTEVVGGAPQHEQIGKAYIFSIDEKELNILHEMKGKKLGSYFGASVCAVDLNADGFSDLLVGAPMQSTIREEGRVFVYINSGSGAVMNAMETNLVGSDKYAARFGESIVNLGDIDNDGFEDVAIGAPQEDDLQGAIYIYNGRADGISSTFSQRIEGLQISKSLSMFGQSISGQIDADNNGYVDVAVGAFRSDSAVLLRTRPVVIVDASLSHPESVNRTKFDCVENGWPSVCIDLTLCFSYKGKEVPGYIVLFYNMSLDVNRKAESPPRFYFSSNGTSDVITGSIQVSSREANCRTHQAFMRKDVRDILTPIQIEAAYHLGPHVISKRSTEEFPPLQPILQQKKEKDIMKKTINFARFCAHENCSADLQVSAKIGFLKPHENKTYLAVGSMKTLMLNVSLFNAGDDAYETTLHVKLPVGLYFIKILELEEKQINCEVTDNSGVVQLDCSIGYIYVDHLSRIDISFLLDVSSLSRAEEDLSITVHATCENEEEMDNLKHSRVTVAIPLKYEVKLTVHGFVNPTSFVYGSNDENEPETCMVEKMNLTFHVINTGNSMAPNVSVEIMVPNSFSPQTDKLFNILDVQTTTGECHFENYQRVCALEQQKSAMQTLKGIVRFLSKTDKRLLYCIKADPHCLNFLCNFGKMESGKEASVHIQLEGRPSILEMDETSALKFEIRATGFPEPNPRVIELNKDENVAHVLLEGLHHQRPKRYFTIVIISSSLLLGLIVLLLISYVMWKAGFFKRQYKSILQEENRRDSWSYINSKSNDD
Sequence of ATP-binding cassette sub-family B member 6 (Homo sapiens) (Q9NP58 whole entry, looked up): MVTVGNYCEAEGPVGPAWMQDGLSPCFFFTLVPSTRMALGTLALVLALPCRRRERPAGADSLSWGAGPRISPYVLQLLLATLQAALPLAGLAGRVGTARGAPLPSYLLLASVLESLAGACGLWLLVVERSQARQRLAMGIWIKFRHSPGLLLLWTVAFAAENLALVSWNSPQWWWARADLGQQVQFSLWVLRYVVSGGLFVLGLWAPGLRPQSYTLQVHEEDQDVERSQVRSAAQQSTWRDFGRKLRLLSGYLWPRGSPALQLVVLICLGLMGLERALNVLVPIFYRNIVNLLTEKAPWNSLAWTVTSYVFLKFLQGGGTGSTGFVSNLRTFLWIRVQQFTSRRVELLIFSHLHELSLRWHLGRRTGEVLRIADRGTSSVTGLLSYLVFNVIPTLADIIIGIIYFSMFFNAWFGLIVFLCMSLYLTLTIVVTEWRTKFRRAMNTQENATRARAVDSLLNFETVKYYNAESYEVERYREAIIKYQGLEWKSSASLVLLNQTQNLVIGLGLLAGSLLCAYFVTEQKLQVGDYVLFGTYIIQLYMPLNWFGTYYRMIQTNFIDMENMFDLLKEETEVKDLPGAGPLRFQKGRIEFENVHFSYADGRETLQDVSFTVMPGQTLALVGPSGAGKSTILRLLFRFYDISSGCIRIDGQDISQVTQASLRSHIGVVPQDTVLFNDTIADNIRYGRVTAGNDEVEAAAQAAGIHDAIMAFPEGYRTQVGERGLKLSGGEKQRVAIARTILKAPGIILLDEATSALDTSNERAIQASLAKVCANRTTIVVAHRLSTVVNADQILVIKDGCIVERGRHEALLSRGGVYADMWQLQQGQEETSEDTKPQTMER
Sequence of Beta-adrenergic receptor kinase 1 (Homo sapiens) (P25098 whole entry, looked up): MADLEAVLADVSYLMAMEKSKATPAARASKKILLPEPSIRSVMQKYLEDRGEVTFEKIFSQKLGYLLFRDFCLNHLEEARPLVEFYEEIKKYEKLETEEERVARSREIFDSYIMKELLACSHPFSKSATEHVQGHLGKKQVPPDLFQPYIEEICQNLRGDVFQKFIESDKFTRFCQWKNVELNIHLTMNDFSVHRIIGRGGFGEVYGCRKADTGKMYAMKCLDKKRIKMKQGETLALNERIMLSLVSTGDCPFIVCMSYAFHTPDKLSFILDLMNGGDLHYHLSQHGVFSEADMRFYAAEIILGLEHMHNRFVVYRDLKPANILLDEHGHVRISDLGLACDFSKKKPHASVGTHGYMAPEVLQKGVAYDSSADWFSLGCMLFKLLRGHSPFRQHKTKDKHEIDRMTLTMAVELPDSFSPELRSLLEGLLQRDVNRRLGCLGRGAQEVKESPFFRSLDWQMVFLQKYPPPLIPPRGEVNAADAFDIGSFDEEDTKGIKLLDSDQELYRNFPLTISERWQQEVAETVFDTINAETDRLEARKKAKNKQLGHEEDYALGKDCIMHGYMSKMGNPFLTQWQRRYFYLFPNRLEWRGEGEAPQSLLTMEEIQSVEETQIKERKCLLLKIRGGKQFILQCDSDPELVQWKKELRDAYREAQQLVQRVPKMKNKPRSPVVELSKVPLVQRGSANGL

One may read the inhibition as the drop in the measured response relative to a control, in per cent. Regarding `O=C(O)C1Sc2[nH]c(=O)sc2C2c3ccc(O)cc3OC(=O)C12` (stereo unspecified), in [1], the double positive events came to 62.6%. Besides, the vesicle binding response in assay [1] was 157% (inactive). In addition, the inhibition in assay [2] is -11.8% (inactive); in assay [6], -0.44% (inactive); in [10], -131% (inactive). Moreover, the superoxide response (% of plate) in [3] is 107% (inactive). For the same molecule, in assay [4], the aptamer binding inhibition was 1% (inactive). In addition, the results for the response in assay [5] and in [7] were -11.1% (inactive) and 5.3% (inactive), respectively. The binding (% of control) in assay [8] is 95.7% (inactive). In addition, the efflux inhibition (fraction of control) in assay [9] is -0.1 (inactive). The differentiation response in assay [11] was -3.11% (inactive).
In assay [1], `CCc1cc2c3c(c(=O)oc2cc1O)CCCC3` showed a double positive events of 67.8%. Also, the vesicle binding response in [1] is 257% (inactive). Besides, the inhibition was -18.2% (inactive) in assay [2], -7.42% (inactive) in [6] and 11% (inactive) in assay [10]. Also, the superoxide response (% of plate) in [3] is 93.2% (inactive). Also, the aptamer binding inhibition in assay [4] was 1% (inactive). In addition, the figures for the response in assay [5] and in assay [7] were 1.88% (inactive) and 2.52% (inactive), respectively. The binding (% of control) in assay [8] was 99.5% (inactive). Besides, the efflux inhibition (fraction of control) in [9] was -0.21 (inactive). Further, in assay [11], the differentiation response was 4% (inactive).
In assay [1], `CCc1cc(=O)oc2cc(OCC=C(C)C)ccc12` registered a double positive events of 66.7%. The vesicle binding response in assay [1] is 297% (inactive). The inhibition in assay [2] is 26.9% (inactive); in [6], -1.05% (inactive); in assay [10], 3% (inactive). The superoxide response (% of plate) in assay [3] was 89.5% (inactive). Besides, the aptamer binding inhibition in [4] is 6% (inactive). Besides, the response in assay [5] was 1.45% (inactive); in assay [7], -0.58% (inactive). The binding (% of control) in [8] is 103% (inactive). Moreover, the efflux inhibition (fraction of control) in assay [9] was -0.03 (inactive). The differentiation response in [11] is -18.4% (inactive).
With `NC12CC3CC(C1)CC(O)(C3)C2`, the double positive events in assay [1] is 65.4%. In addition, the vesicle binding response in [1] was 201% (inactive). The inhibition in assay [2] is 2.66% (inactive); in assay [6], -6.38% (inactive); in assay [10] it was 11% (inactive). Moreover, in assay [3], the superoxide response (% of plate) was 95.4% (inactive). The aptamer binding inhibition in [4] is 3% (inactive). The response was -10% (inactive) in [5] and 2.64% (inactive) in assay [7]. Further, in assay [8], the binding (% of control) was 99% (inactive). For the same molecule, in [9], the efflux inhibition (fraction of control) was 0.14 (inactive). Moreover, in [11], the differentiation response was 4.15% (inactive).
In assay [1], `O=C(Cc1ccc(Br)cc1)c1ccc(O)cc1O` displayed a double positive events of 58.3%. In assay [1], the vesicle binding response is 228% (inactive). Further, the inhibition is -23.6% (inactive) in [2], -2.59% (inactive) in assay [6] and 2% (inactive) in assay [10]. For the same molecule, in assay [3], the superoxide response (% of plate) is 97.7% (inactive). Moreover, the aptamer binding inhibition in [4] is -1% (inactive). The results for the response in assay [5] and in assay [7] were -3.21% (inactive) and 1.13% (inactive), respectively. Also, in [8], the binding (% of control) was 105% (inactive). The efflux inhibition (fraction of control) in [9] was 0.09 (inactive). For the same molecule, the differentiation response in [11] was 12.3% (inactive).
In [1], `COc1cc2c(cc1O)CCN(C(=O)c1ccco1)C2C` (stereo unspecified) yielded a double positive events of 59.4%. The vesicle binding response in assay [1] was 242% (inactive). Moreover, the inhibition is 5.03% (inactive) in assay [2], 14.6% (inactive) in [6] and 4% (inactive) in assay [10]. The superoxide response (% of plate) in assay [3] was 98.4% (inactive). For the same molecule, the aptamer binding inhibition in [4] was -1% (inactive). In addition, the response in assay [5] was 0.24% (inactive); in assay [7] it was 0.13% (inactive). The binding (% of control) in [8] was 97.4% (inactive). In [9], the efflux inhibition (fraction of control) was 0.22 (inactive). For the same molecule, the differentiation response in [11] was 8.8% (inactive).
In turn, `CC(=O)c1c(C)[nH]c(C(=O)OCc2ccccc2)c1C` yielded a double positive events in [1] of 60.2%. Also, the vesicle binding response in assay [1] is 120% (inactive). Also, the results for the inhibition in [2], in assay [6] and in [10] were 1.59% (inactive), 9.32% (inactive) and 1% (inactive), respectively. The superoxide response (% of plate) in assay [3] is 103% (inactive). The aptamer binding inhibition in [4] was 3% (inactive). Further, the response in [5] is -5.41% (inactive); in assay [7] it was 0.36% (inactive). Also, in [8], the binding (% of control) is 103% (inactive). The efflux inhibition (fraction of control) in [9] was -0.25 (inactive). In addition, in [11], the differentiation response is -13.3% (inactive).
The molecule `COc1ccccc1C1(CC(=O)N2CCCCC2)CCOC(C(C)C)C1` (stereo unspecified) displayed a double positive events in assay [1] of 60.3%. In addition, in [1], the vesicle binding response is 205% (inactive). Further, the figures for the inhibition in assay [2], in assay [6] and in [10] were 6.4% (inactive), -7.8% (inactive) and 6% (inactive), respectively. For the same molecule, the superoxide response (% of plate) in [3] was 97.5% (inactive). Besides, in assay [4], the aptamer binding inhibition is 0% (inactive). Besides, the figures for the response in assay [5] and in assay [7] were 8.83% (inactive) and 2.05% (inactive), respectively. Moreover, in assay [8], the binding (% of control) was 105% (inactive). Also, the efflux inhibition (fraction of control) in [9] was 0.33 (inactive). Also, the differentiation response in assay [11] was 23.2% (inactive).
Take `COc1ccc(/C=N\NC(=O)CCc2c(C)n[nH]c2C)c(OC)c1OC`: the double positive events in assay [1] was found to be 60.3%. Besides, the vesicle binding response in assay [1] was 151% (inactive). For the same molecule, the inhibition is -3.16% (inactive) in [2], 7.15% (inactive) in assay [6] and 4% (inactive) in [10]. Further, in [3], the superoxide response (% of plate) was 111% (inactive). In [4], the aptamer binding inhibition was 2% (inactive). In addition, the response in assay [5] is 3.8% (inactive); in [7], -0.97% (inactive). In [8], the binding (% of control) is 102% (inactive). Also, the efflux inhibition (fraction of control) in assay [9] was -0.21 (inactive). Also, in [11], the differentiation response is 4% (inactive).
Take `Cc1nnc(SCC(=O)N2CCCC(C(=O)c3ccc(Cl)cc3)C2)o1` (stereo unspecified): in assay [1], the double positive events was 71.9%. The vesicle binding response in assay [1] is 299% (inactive). For the same molecule, the inhibition was 2.3% (inactive) in assay [2], -3.16% (inactive) in [6] and 3% (inactive) in assay [10]. Further, in [3], the superoxide response (% of plate) is 95.6% (inactive). In addition, in assay [4], the aptamer binding inhibition was 1% (inactive). For the same molecule, the response in [5] was -7.42% (inactive); in assay [7], 2.16% (inactive). Further, the binding (% of control) in assay [8] was 105% (inactive). The efflux inhibition (fraction of control) in assay [9] was 0.3 (inactive). Moreover, the differentiation response in assay [11] was -13.6% (inactive).
Consider `COc1ccc(CC(=O)N2CC3(C)CC2CC(C)(C)C3)cc1OC` (stereo unspecified), for which the double positive events in assay [1] is 64.1%. Besides, in [1], the vesicle binding response was 255% (inactive). Also, the inhibition in assay [2] was -5.89% (inactive); in assay [6] it was -2.57% (inactive); in assay [10], 3% (inactive). In addition, the superoxide response (% of plate) in assay [3] is 91.8% (inactive). For the same molecule, the aptamer binding inhibition in assay [4] was 1% (inactive). The response in assay [5] was -7.91% (inactive); in assay [7] it was 1.81% (inactive). Also, the binding (% of control) in assay [8] is 102% (inactive). For the same molecule, the efflux inhibition (fraction of control) in assay [9] is 0.44 (active). Further, the differentiation response in [11] was 5.6% (inactive).
As for `Cc1oc(/C=N/NC(=O)CC2(C)OCCO2)cc1Br`, in assay [1], the double positive events was found to be 60.6%. Also, the vesicle binding response in assay [1] is 93.4% (inactive). Also, the inhibition in assay [2] was 4.27% (inactive); in [6], 0.64% (inactive); in [10], 18% (inactive). The superoxide response (% of plate) in assay [3] was 107% (inactive). For the same molecule, the aptamer binding inhibition in assay [4] was -3% (inactive). For the same molecule, the response in assay [5] was 4.99% (inactive); in [7], 68.3% (active). The binding (% of control) in assay [8] was 104% (inactive). The efflux inhibition (fraction of control) in assay [9] was -0.245 (inactive). In assay [11], the differentiation response is -0.18% (inactive).
For the molecule `CCc1cn([C@H]2C[C@H](O)[C@@H](CO)O2)c(=O)[nH]c1=O`, the double positive events in assay [1] amounted to 71.1%. In [1], the vesicle binding response was 232% (inactive). Also, the inhibition in [2] was -0.33% (inactive); in assay [6], 3.19% (inactive); in assay [10], 16% (inactive). Moreover, in assay [3], the superoxide response (% of plate) is 95.6% (inactive). Also, the aptamer binding inhibition in [4] is -1% (inactive). Besides, the response is 7.43% (inactive) in assay [5] and -0.71% (inactive) in assay [7]. For the same molecule, the binding (% of control) in [8] was 100% (inactive). For the same molecule, the efflux inhibition (fraction of control) in [9] was -0.42 (inactive). Moreover, in [11], the differentiation response is 1.64% (inactive).
